From PubChem BioAssay

Test: NFkB reporter suppression in cystic fibrosis bronchial cells – cell-based, uHTS hits, panel, cytotoxicity readout, dose response (AID 624344)
Settings: CF bronchial epithelial cells, PAF-induced NFkB reporter inhibition, with PAF, run 2; at 79 µM (top of the series) unless noted

**Q.** With `CC(C)Cc1nc2oc3c(NCC4CCCO4)ncnc3c2c2c1CCC2` (stereo not given) as the molecule, how does the inhibition read?
**A.** The inhibition was 98.5%.

**Q.** For `COc1cc(CN(C)c2ccc(S(=O)(=O)N3CCCC3)cn2)ccc1OC(F)F`, which inhibition is on record?
**A.** The inhibition was 98.6%.

**Q.** For `COc1ccccc1NC(=O)c1cc2c(CO)cnc(C)c2oc1=Nc1ccc(OC)c(OC)c1`, which inhibition is on record?
**A.** The inhibition was 93.8%.

**Q.** With `CC(=O)c1cccc(NC(=O)COC(=O)c2ccc(S(C)(=O)=O)c([N+](=O)[O-])c2)c1` as the molecule, how does the inhibition read?
**A.** The inhibition was 93.4%.

**Q.** For `NC(=O)c1cc2ccc(O)cc2oc1=Nc1ccccc1`, which inhibition is on record?
**A.** Its inhibition is 95.2%.

**Q.** With `O=C(Nc1cccnc1)c1sc2cccc(F)c2c1Cl` as the molecule, how does the inhibition read?
**A.** Its inhibition is 92.7%.

**Q.** For `COc1ccc(CN2C[C@H]3CCCN3c3cc(Br)ccc3S2(=O)=O)cc1`, which inhibition is on record?
**A.** The inhibition was 92.2%.

**Q.** With `O=S(=O)(c1ccc(Br)cc1)c1cnc2ccccc2n1` as the molecule, how does the inhibition read?
**A.** Its inhibition is 106%.

**Q.** Which inhibition does the source give for `O=C(NCc1ccccc1)C1=C[C@H](c2csc3ccccc23)C[C@H](OCc2ccc(CO)cc2)O1` here?
**A.** The inhibition was 52.1%.

**Q.** Which inhibition does the source give for `O=C(COc1ccc(Cl)cc1)Nc1ncc([N+](=O)[O-])s1` here?
**A.** Its inhibition is 83.3%.

**Q.** With `CCOc1ccc(CCN2C(=S)N([C@@H](CC(C)C)CN3CCCC3CN3C(=S)NC[C@@H]3CC(C)C)C[C@@H]2Cc2ccc(O)cc2)cc1` (stereo not given in full) as the molecule, how does the inhibition read?
**A.** Its inhibition is 93.9%.

**Q.** For `NC(=S)N1OC[C@@H]2COc3ccc4ccccc4c3[C@@H]21`, which inhibition is on record?
**A.** Its inhibition is 105%.

**Q.** With `O=c1[nH]c(C2CCN(S(=O)(=O)c3ccc4c(c3)OCCO4)CC2)nc2c1nnn2Cc1c(F)cccc1Cl` as the molecule, how does the inhibition read?
**A.** The inhibition was 101%.

**Q.** With `NS(=O)(=O)c1ccc(CCNc2nn3c(-c4cccc(OC(F)(F)F)c4)cnc3s2)cc1` as the molecule, how does the inhibition read?
**A.** Its inhibition is 102%.

**Q.** With `CCOC(=O)c1[nH]c2c(c1C)C(=O)CC(c1ccco1)C2` (stereo not given) as the molecule, how does the inhibition read?
**A.** Its inhibition is 98.7%.

**Q.** With `C[C@@H]1CN([C@H](C)CO)C(=O)c2cc(NC(=O)Nc3ccc(C(F)(F)F)cc3)ccc2O[C@H]1CN(C)S(=O)(=O)c1cccs1` as the molecule, how does the inhibition read?
**A.** Its inhibition is 96.8%.

**Q.** With `CC[C@@H](C(=O)[C@@H](C)[C@@H](O)[C@H](C)[C@@H]1O[C@@H]([C@@H](CC)C(=O)O)CC[C@@H]1C)[C@H]1O[C@]2(C=C[C@@H](O)[C@]3(CC[C@@](C)([C@H]4CC[C@](O)(CC)[C@H](C)O4)O3)O2)[C@H](C)C[C@@H]1C` as the molecule, how does the inhibition read?
**A.** The inhibition was 107%.

**Q.** For `CC(C)(C)C(=O)/C(=C/c1ccncc1)n1cncn1`, which inhibition is on record?
**A.** The inhibition was 102%.

**Q.** For `COc1cccc(/C=N/n2c(C3CCCCC3)n[nH]c2=S)c1`, which inhibition is on record?
**A.** Its inhibition is 106%.

**Q.** Which inhibition does the source give for `CC(=O)c1c(O)cc2c3c1OC(C)(C)C1CCC(C)(CC31)O2` (stereo not given) here?
**A.** The inhibition was 99%.

**Q.** Which inhibition does the source give for `c1cc(-c2nnc3sc(C4CCCCC4)nn23)ccn1` here?
**A.** The inhibition was 109%.

**Q.** For `COc1cc(-c2cc(C(=O)Nc3ccc(S(=O)(=O)NCc4ccco4)cc3)c3ccccc3n2)cc(OC)c1OC`, which inhibition is on record?
**A.** Its inhibition is 102%.

**Q.** Which inhibition does the source give for `COc1cc2c(c(OC)c1OC)-c1ccc(NCc3ccccc3)c(=O)cc1C(NC(C)=O)CC2` (stereo not given) here?
**A.** The inhibition was 112%.

**Q.** With `COc1ccc(OC)c(-c2nnc3n2N=C(c2ccc(OC)c(OC4CCCC4)c2)CS3)c1` as the molecule, how does the inhibition read?
**A.** The inhibition was 110%.

**Q.** For `Cc1c(Cl)cccc1NC(=O)COC(=O)c1c2c(nc3ccccc13)CCN(Cc1ccccc1)C2`, which inhibition is on record?
**A.** Its inhibition is 97.3%.

**Q.** With `COc1cc(/C=C2\SC(=O)N(CCNC(=O)c3sc4cc(F)ccc4c3Cl)C2=O)cc(OC)c1OC` as the molecule, how does the inhibition read?
**A.** Its inhibition is 30.8%.

**Q.** With `O=S(=O)(Nc1nc2ccccc2nc1N1CCN(c2ccccc2F)CC1)c1ccc(Cl)cc1` as the molecule, how does the inhibition read?
**A.** Its inhibition is 111%.

**Q.** With `COc1cc(C2c3cc4c(cc3C3OC(=O)C2C3CO)OCO4)cc(OC)c1OC` (stereo not given) as the molecule, how does the inhibition read?
**A.** Its inhibition is 94.7%.

**Q.** Which inhibition does the source give for `O=S(=O)(c1cccc2cnccc12)N1CCCNCC1` here?
**A.** The inhibition was 105%.

**Q.** Which inhibition does the source give for `COc1ccc(S(=O)(=O)N(C(C)=O)c2ccc(OC(C)=O)c3ccccc23)cc1[N+](=O)[O-]` here?
**A.** The inhibition was 99.4% [at 39.5 µM].

**Q.** For `FC(F)Sc1ccc(NC(=S)NCC2CCCCC2)cc1`, which inhibition is on record?
**A.** The inhibition was 112%.

**Q.** With `O=C(Nc1cccc(Cl)c1)Nc1csc([N+](=O)[O-])c1` as the molecule, how does the inhibition read?
**A.** Its inhibition is 97.5%.

**Q.** With `COCCNc1nc(Oc2cncc(Cl)c2)c2sccc2n1` as the molecule, how does the inhibition read?
**A.** Its inhibition is 115%.

**Q.** For `COc1ccc([C@]2(C(C)C)ON(c3ccccc3C(F)(F)F)C2=O)cc1`, which inhibition is on record?
**A.** The inhibition was 91.5%.

**Q.** With `COc1ccc(CN(CCC(c2ccc(F)cc2)C2CCOC(C)(C)C2)C(=O)c2ccco2)cc1` (stereo not given) as the molecule, how does the inhibition read?
**A.** Its inhibition is 111%.

**Q.** For `O=C(Nc1ccncc1)c1c(Cl)cccc1Cl`, which inhibition is on record?
**A.** Its inhibition is 101%.

**Q.** For `Cc1ccc(CNc2ncnc3ccc(-c4ccc(CO)o4)cc23)o1`, which inhibition is on record?
**A.** Its inhibition is 99.1%.

**Q.** Which inhibition does the source give for `CCOC(=O)Oc1c(OC)cc(C(=O)O[C@@H]2C[C@@H]3CN4CCc5c([nH]c6cc(OC)ccc56)[C@H]4C[C@@H]3[C@H](C(=O)OC)[C@H]2OC)cc1OC` here?
**A.** Its inhibition is 42.4%.

**Q.** For `Cc1cc(C)c2nc(C(F)(F)F)c(C#N)c(N)c2c1`, which inhibition is on record?
**A.** Its inhibition is 90.1%.

**Q.** For `O=C(Nc1nnc(C(F)(F)F)s1)c1ccc(Br)s1`, which inhibition is on record?
**A.** Its inhibition is 74.5%.
